# Source: PubChem BioAssay (several laboratories)
# Bead autofluor – flagged as autofluorescent in microsphere protease counterscreen. AID 624483. fluorescence intensity (no concentration beside the values). compound autofluorescence counterscreen, microsphere flow cytometry; active compounds read high. 360,000 tested, 3.1% active; in the data active = fluorescence intensity above about 16000; inconclusive = no clear call, values can overlap the other calls
# BoNT-A LC inh2 – blocks Botulinum neurotoxin A light chain protease. multiplex microsphere protease substrate cleavage, flow cytometry. inhibition, % at 10 µM. 360,000 tested, 0.17% active. AID 588499; note: plate controls were buffer without enzyme for full effect and enzyme alone for no effect
# Anthrax LF inh2 – blocks Bacillus anthracis lethal factor protease; P15917; multiplex microsphere protease cleavage assay, LF; inhibition, % at 10 µM; 360,000 tested, 0.12% active; note: plate controls were buffer without enzyme for full effect and enzyme alone for no effect
# Target sequence (P15917 whole entry, looked up): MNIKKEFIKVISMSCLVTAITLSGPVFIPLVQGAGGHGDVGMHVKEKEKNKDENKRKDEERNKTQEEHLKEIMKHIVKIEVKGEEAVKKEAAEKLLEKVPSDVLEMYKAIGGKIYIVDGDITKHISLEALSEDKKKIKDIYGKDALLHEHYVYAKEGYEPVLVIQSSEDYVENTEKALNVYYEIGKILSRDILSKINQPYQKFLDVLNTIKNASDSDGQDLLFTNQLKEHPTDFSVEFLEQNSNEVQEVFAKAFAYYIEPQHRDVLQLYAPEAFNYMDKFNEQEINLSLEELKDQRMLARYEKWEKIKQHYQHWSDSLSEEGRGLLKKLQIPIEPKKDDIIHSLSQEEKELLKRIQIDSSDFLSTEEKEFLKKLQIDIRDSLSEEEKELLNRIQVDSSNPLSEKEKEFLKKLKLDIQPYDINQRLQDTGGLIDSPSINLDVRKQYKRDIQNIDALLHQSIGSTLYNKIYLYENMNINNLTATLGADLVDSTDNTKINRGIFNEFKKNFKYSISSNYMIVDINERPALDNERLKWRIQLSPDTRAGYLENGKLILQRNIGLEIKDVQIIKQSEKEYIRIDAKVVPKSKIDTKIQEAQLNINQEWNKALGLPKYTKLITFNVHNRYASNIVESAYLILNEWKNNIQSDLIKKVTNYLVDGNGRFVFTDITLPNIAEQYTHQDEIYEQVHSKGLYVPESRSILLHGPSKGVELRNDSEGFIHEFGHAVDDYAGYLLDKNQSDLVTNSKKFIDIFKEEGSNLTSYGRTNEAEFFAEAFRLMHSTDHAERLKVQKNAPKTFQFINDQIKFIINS
# BJeLR viability – BJeLR cell viability loss. 300,000 tested, 0.17% active. inhibition, % (no concentration beside the values). BJeLR (HRASV12) viability, CellTiter-Glo ATP luminescence, 48 h. AID 1554; in the data active = inhibition above about 50%; inconclusive = no clear call, values can overlap the other calls
# BoNT-F LC inh – blocks Botulinum neurotoxin F light chain protease. Multiplex microsphere protease cleavage assay, flow cytometry. inhibition, % at 10 µM. 360,000 tested, 0.22% active; in the data active = inhibition above about 35%, passing the limit was not always enough; inconclusive = no clear call, values can overlap the other calls; note: plate controls were buffer without enzyme for full effect and enzyme alone for no effect
# Vc quorum ag – induces V. cholerae light production without autoinducers. AID 588436. V. cholerae BH1578 lux reporter, luminescence, 6 h. 350,000 tested, 0.16% active. activation, % at 18.7 µM; in the data active = activation mostly above about 9.7%, no sharp cut-off; inconclusive = no clear call, values can overlap the other calls; inactive = mostly below about 3.7%
# The depositor's hits bear a star; i = inactive; ? = inconclusive; . = no result shown. Most compounds without a hit are left out; they make up all but 3.7% or so of the library. Cut-off read from the data, not from the text of the source, unless noted: active = inhibition above about 30%; inconclusive = no clear call, values can overlap the other calls; inactive = below that.
SMILES,Bead autofluor,BoNT-A LC inh2,Anthrax LF inh2,BJeLR viability,BoNT-F LC inh,Vc quorum ag
CCCOc1cccc(C(=O)N(Cc2ccccc2)C2CCS(=O)(=O)C2)c1 (configuration not stated),6029,-2,1,11,1,-1
CCn1c(SCC(=O)Nc2ccc(C(C)=O)cc2)nc2nc3c(cc2c1=O)CCCC3,23239*,?,-5,-1,1,-1
O=C(NCC1CCCO1)c1ccccc1NS(=O)(=O)c1ccc(Br)s1 (configuration not stated),3716,0,-4,.,1,-1
CCOC(=O)c1[nH]c(COC(=O)CCOc2ccccc2OC)c(C(=O)OCC)c1C,23144*,?,-1,-4,-5,-2
CCOC(=O)c1cc2c(=O)n3ccccc3nc2n(C(C)C)c1=NC(=O)c1c(-c2c(F)cccc2Cl)noc1C,2502,71*,34*,-21,24,0
CCCCN(C)C(=O)c1sc(=O)n(Cc2ccc(Cl)c(Cl)c2)c1C,4194,-1,-5,.,-14,1
OC[C@@H]1CN(Cc2ccc(F)cc2)C[C@H](n2cnc3c(N4CCN(c5ccccc5)CC4)ncnc32)O1,3497,0,-5,.,3,0
CCOC(=O)C1(C)CCCN(C(=O)c2ccccc2C(F)(F)F)C1 (configuration not stated),3713,0,-3,.,-3,-1
COc1ccccc1OCC(=O)Nc1ccc(C(N)=O)cc1,21458*,-2,-1,5,-2,i
CCCC(=O)Nc1ccc(C(=O)N/N=C/c2cccnc2)cc1,23205*,?,0,-1,-1,-1
Cc1ccc(-n2nnnc2SC(C)C(=O)NCC(=O)Nc2ccc(F)c(F)c2F)c(C)c1 (configuration not stated),2124,0,0,-5,-3,0
O=C(CSc1nc2ccccc2c(=O)n1NC(=O)c1ccccc1)c1ccc(Cl)cc1,19026*,?,-1,7,5,-3
Cc1cc(C)c2c(CN3CCN(C)CC3)cc(=O)oc2c1,16812*,-2,-1,-3,-5,i
CCCn1c(O)c(N=NC(=O)CNC(=O)/C=C/c2ccc(OC)cc2)c2ccccc21,4009,2,-3,-6,3,80*
COc1cccc(Nc2nc(C(N)Cc3ccc(Cl)cc3)cs2)n1 (configuration not stated),3609,-1,-5,.,-25,0
CCC1(OC(=O)CN)C(=O)OCc2c1cc1n(c2=O)Cc2cc3ccccc3nc2-1 (configuration not stated),3598,-2,-9,90*,-12,i
O=C(CCNC(=O)c1ccc(Br)o1)NCc1ccccn1,24852*,-5,-4,-8,-5,i
CCOC(=O)C1=C(C)NC(=O)NC1c1cccc(OC)c1OCc1ccccc1Cl (configuration not stated),23671*,?,-3,-6,-2,i
CCOC(=O)C1=C(CNCc2ccc(C)cc2)NC(=O)NC1c1cc(C)ccc1C (configuration not stated),17821*,17,-18,2,9,i
Cc1occc1-c1nnc(SCC(=O)N(C)C)o1,19878*,0,4,-3,0,2
O=C(N/N=C/c1cc2c3c(c1O)CCCN3CCC2)c1ccccc1O,1927,2,-4,53*,-29,0
COc1ccc(OC)c(S(=O)(=O)Nc2cccc(F)c2)c1,16709*,-1,-1,-3,1,-1
O=C(O)c1ccc2c(c1)C(c1ccccc1)OC2=O (configuration not stated),16408*,12,-13,-8,16,i
O=C(CN1CC(c2ccccc2)CC1=O)OCc1cccc(Br)c1 (configuration not stated),?,?,-26,7,16,.
O=C(O)c1ccc(C(=O)Nc2cccc3ccccc23)c(C(=O)O)c1,3372,0,-5,-3,-1,225*
SMILES,Bead autofluor,BoNT-A LC inh2,Anthrax LF inh2,BJeLR viability,BoNT-F LC inh,Vc quorum ag
Cc1ccc(-n2ncc3c(=O)n(CC#N)cnc32)cc1,20625*,0,-1,1,-2,0
Cc1cccc(C)c1NC(=O)CNC(=O)CNC(=O)c1ccc2ccccc2c1,2766,0,3,.,1,-5
CC1(C)CC(=NOC(=O)c2ccccc2)CC(C)(C)N1,19903*,2,1,0,3,0
CC(C)c1ccc(CN(C(=O)c2cc3ccccc3oc2=O)C2CCS(=O)(=O)C2)cc1 (configuration not stated),21498*,?,-12,1,5,0
COC1CC(OC2CCC3(C)C(CCC4C3CCC3(C)C(C5=CC(=O)OC5)C(OC(C)=O)CC43O)C2)OC(C)C1OC1OC(COC2OC(CO)C(O)C(O)C2O)C(O)C(O)C1O (configuration not stated),.,.,.,51*,.,.
CCOc1ccc(NC(=O)CCn2ccnc2)cc1,3549,0,-3,-2,4,-1
Cc1ccc(C2Nc3ccc4ccccc4c3C3=C2C(=O)CC(C)(C)C3)o1 (configuration not stated),21585*,3,-8,-3,1,-3
COc1ccc(CN(C(=O)c2snc(C(N)=O)c2N)C(C(=O)NC(C)(C)C)c2ccco2)cc1 (configuration not stated),21460*,-3,0,0,-4,i
CC(=O)Oc1ccc(-c2cccc(C(=O)NCCO)c2)cc1,2077,0,-3,-1,-1,-1
O=c1[nH]c(=O)n(Cc2ccco2)c(O)c1C=NCc1ccc2c(c1)OCO2,22050*,3,-1,-5,4,0
COc1ccc(OC)c(S(=O)(=O)Nc2ccc(F)cc2)c1,5392,0,-8,-3,-2,-2
CNC(=O)C1CN(C(=O)c2nn(Cc3ccccc3)c(=O)c3ccccc23)c2ccccc2O1 (configuration not stated),4334,0,2,.,-3,1
CC(C)n1cnc2cc(NCc3ccccc3O)ccc21,3499,-1,4,-1,7,-1
COc1ccc(N2C(=O)CC(SCCc3nc4ccccc4[nH]3)C2=O)cc1 (configuration not stated),19552*,4,0,0,4,i
NC(=S)NN=C1C=CCCC1,3854,0,-7,.,-8,1
N#C/C(=C/c1ccc(N2CCCCC2)o1)C(=O)Nc1ccc2ccccc2c1,60126*,26,39*,16,65*,-1
O=C(CCCC(=O)OCC(=O)c1ccc(Cl)cc1Cl)Nc1cc(C(F)(F)F)ccc1Cl,2656,1,-1,4,4,0
COc1ccc(NC(=O)Nc2nnc([C@@H]3C[C@H](O)[C@@H](CO)O3)s2)cc1,3937,0,-4,.,-1,-3
Cc1ccc(N(CC(=O)NC(C)C)C(=O)CCC(=O)Nc2ccccn2)c(C)c1,3761,0,-4,.,-2,i
CCCn1c(=O)c2ccccc2n2c(SCc3c(C(=O)OCC)oc4ccccc34)nnc12,10290,1,0,4,-1,-1
CC(C)COC(=O)N1CCCCC1c1cc(C(=O)NC(C)C)no1 (configuration not stated),3766,0,5,.,-1,-1
